Legend:
Assay in all cases: DAPPL (digital affinity profiling via proximity ligation, sequencing); 10 mM Tris-HCl pH 7.5, 50 mM NaCl, 1 mM DTT, 4% glycerol, room temperature, 30 min; GST-TFs on glutathione beads, 16-mer random dsDNA library, 0.1% formaldehyde crosslink after washing; high values mean tight binding
FLI1 = target: T1, FLI1 (Homo sapiens, UniProt Q01543 1-452); details: protein: recombinant; tags: N-terminal GST; dsDNA, one strand shown
T1 sequence: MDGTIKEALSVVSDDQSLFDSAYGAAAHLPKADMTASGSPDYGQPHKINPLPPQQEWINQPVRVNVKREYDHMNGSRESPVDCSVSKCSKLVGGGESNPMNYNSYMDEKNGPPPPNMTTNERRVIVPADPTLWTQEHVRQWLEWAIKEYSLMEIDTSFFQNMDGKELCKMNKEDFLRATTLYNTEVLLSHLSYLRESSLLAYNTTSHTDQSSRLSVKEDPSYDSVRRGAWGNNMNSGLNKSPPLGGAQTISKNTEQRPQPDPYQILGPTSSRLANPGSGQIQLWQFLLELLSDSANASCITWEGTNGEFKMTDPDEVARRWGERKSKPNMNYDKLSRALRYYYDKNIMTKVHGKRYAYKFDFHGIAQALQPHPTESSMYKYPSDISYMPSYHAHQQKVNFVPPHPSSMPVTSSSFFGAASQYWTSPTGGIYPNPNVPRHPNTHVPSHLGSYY
In short: (§1)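 Beads coated with glutathione captured GST-fused human transcription factors that had been expressed in yeast, and the factors were then given DNA barcodes and pooled with a tag-only sample. The pools were incubated with 200 nmole of a random double-stranded 16-mer DNA library in Tris/NaCl/DTT/glycerol buffer for 30 min at room temperature, washed, crosslinked with 0.1% formaldehyde and proximity-ligated with BsaI/T4 ligase at 37 °C for 1 h. PCR amplification and Illumina NextSeq500 sequencing came last. Binding signal is each hexamer's read frequency for a factor divided by its frequency for the tag-only sample.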

ELK1 = target: T2, ELK1 (Homo sapiens, UniProt P19419 1-428); details: protein: recombinant; tags: N-terminal GST; dsDNA, one strand shown
T2 sequence: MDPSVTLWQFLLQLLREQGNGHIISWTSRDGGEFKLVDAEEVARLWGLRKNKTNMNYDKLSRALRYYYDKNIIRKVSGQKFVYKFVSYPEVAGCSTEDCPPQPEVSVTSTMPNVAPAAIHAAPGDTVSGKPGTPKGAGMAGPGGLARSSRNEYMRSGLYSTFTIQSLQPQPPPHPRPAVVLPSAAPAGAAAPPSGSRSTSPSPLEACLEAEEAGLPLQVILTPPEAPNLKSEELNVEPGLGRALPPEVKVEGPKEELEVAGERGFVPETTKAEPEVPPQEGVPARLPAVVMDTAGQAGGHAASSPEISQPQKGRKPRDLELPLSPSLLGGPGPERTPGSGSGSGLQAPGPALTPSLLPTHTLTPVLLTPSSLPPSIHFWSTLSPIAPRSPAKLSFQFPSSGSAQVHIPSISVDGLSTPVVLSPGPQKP
In short: as §1

GABPA = target: T3, GABPA (Homo sapiens, UniProt Q06546 1-454); details: protein: recombinant; tags: N-terminal GST; dsDNA, one strand shown
T3 sequence: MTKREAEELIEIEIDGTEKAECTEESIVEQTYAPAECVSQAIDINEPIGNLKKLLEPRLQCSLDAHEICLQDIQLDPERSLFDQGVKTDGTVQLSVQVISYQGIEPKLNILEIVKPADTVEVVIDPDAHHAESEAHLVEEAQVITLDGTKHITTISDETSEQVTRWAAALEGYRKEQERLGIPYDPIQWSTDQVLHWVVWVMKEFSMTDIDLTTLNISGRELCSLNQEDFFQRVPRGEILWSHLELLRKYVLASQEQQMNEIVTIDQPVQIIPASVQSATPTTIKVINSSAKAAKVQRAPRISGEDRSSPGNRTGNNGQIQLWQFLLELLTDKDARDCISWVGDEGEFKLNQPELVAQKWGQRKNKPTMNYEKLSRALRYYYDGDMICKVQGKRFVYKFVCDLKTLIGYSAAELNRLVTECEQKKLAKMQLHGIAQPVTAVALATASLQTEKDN
In short: as §1

ERG = target: T4, ERG (Homo sapiens, UniProt P11308 1-479); details: protein: recombinant; tags: N-terminal GST; dsDNA, one strand shown
T4 sequence: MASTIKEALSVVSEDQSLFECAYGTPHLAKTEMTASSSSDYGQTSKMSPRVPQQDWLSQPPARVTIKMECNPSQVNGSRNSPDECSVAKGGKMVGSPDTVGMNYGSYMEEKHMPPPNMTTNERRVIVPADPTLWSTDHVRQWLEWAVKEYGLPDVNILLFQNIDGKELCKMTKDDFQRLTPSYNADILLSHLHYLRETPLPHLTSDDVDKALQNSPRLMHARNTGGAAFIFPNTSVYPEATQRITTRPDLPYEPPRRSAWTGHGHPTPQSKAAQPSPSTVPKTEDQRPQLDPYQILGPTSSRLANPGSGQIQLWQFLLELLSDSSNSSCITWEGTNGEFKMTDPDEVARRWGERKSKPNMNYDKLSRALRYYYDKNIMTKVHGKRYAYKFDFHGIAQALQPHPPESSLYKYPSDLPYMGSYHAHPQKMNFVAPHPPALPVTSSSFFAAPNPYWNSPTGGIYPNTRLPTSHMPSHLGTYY
In short: as §1

ELF1 = ELF1 (Homo sapiens, UniProt P32519 1-619); details: protein: recombinant; tags: N-terminal GST; dsDNA, one strand shown
In short: as §1

EHF = target: T5, EHF (Homo sapiens, UniProt Q9NZC4 1-300); details: protein: recombinant; tags: N-terminal GST; dsDNA, one strand shown
T5 sequence: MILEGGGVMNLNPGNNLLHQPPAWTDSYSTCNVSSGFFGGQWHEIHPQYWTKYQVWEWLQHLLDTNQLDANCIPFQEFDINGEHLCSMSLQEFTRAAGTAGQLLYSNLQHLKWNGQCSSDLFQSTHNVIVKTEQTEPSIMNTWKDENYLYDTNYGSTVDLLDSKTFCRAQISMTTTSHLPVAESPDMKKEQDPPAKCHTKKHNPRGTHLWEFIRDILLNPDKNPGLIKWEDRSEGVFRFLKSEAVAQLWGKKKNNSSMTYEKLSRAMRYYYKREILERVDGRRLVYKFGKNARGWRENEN
In short: as §1

SPI1 = SPI1 (Homo sapiens, UniProt P17947 1-270); details: protein: recombinant; tags: N-terminal GST; dsDNA, one strand shown
In short: as §1

SPIB = SPIB (Homo sapiens, UniProt Q01892 1-262); details: protein: recombinant; tags: N-terminal GST; dsDNA, one strand shown
In short: as §1

ELK3 = target: T6, ELK3 (Homo sapiens, UniProt P41970 1-407); details: protein: recombinant; tags: N-terminal GST; dsDNA, one strand shown
T6 sequence: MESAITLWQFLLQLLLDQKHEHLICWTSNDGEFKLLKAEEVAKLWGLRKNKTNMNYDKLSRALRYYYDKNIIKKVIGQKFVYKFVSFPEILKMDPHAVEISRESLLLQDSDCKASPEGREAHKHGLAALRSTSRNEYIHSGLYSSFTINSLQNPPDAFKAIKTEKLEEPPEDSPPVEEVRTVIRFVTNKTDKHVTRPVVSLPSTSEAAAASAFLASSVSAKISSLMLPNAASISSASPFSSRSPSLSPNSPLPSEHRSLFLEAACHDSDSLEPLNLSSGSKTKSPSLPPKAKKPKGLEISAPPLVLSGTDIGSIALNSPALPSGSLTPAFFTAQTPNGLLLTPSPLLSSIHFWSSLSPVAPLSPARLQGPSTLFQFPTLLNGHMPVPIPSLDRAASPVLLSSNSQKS
In short: as §1

FEV = target: T7, FEV (Homo sapiens, UniProt Q99581 1-238); details: protein: recombinant; tags: N-terminal GST; dsDNA, one strand shown
T7 sequence: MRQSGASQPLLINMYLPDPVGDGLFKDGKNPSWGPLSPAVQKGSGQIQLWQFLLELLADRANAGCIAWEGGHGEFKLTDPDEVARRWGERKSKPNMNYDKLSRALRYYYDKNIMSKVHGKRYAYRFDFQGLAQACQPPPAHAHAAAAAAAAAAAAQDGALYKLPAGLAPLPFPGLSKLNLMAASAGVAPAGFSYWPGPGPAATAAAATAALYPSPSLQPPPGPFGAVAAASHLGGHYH
In short: as §1

ETV5 = ETV5 (Homo sapiens, UniProt P41161 1-510); details: protein: recombinant; tags: N-terminal GST; dsDNA, one strand shown
In short: as §1

HSF1 = HSF1 (Homo sapiens, UniProt Q00613 1-529); details: protein: recombinant; tags: N-terminal GST; chain copies: 3; dsDNA, one strand shown
In short: as §1

SPIC = target: T8, SPIC (Homo sapiens, UniProt Q8N5J4 1-248); details: protein: recombinant; tags: N-terminal GST; dsDNA, one strand shown
T8 sequence: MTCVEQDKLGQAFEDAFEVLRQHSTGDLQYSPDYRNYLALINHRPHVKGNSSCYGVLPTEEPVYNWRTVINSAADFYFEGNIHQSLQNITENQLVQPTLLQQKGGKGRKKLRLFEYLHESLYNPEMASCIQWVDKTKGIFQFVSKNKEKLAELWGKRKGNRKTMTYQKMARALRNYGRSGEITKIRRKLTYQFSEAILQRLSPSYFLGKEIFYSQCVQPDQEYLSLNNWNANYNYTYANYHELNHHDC
In short: as §1

ELF4 = ELF4 (Homo sapiens, UniProt Q99607 1-663); details: protein: recombinant; tags: N-terminal GST; dsDNA, one strand shown
In short: as §1

ELK4 = target: T9, ELK4 (Homo sapiens, UniProt P28324-2 1-405); details: protein: recombinant; tags: N-terminal GST; dsDNA, one strand shown
T9 sequence: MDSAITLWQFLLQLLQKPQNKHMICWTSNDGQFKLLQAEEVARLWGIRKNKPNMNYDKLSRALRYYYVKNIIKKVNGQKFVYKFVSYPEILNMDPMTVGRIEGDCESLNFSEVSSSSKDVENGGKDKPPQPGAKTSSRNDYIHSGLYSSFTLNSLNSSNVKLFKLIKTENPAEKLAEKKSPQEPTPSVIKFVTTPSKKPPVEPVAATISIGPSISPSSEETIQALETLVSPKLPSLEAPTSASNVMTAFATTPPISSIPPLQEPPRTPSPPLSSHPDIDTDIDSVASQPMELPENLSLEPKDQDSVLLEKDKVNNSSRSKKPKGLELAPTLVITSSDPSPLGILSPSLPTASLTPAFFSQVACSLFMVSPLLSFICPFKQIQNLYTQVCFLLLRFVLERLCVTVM
In short: as §1

ETV2 = target: T10, ETV2 (Homo sapiens, UniProt O00321 1-342); details: protein: recombinant; tags: N-terminal GST; dsDNA, one strand shown
T10 sequence: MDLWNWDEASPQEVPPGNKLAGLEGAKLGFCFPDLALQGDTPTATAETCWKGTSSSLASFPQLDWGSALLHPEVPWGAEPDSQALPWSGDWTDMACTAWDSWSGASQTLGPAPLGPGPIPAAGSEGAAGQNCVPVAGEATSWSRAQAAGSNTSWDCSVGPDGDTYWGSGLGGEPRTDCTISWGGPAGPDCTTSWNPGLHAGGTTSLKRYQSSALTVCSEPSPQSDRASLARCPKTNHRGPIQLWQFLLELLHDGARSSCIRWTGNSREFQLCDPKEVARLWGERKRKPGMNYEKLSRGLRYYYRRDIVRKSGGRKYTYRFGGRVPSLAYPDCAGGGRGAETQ
In short: as §1

ELF3 = target: T11, ELF3 (Homo sapiens, UniProt P78545 1-371); details: protein: recombinant; tags: N-terminal GST; dsDNA, one strand shown
T11 sequence: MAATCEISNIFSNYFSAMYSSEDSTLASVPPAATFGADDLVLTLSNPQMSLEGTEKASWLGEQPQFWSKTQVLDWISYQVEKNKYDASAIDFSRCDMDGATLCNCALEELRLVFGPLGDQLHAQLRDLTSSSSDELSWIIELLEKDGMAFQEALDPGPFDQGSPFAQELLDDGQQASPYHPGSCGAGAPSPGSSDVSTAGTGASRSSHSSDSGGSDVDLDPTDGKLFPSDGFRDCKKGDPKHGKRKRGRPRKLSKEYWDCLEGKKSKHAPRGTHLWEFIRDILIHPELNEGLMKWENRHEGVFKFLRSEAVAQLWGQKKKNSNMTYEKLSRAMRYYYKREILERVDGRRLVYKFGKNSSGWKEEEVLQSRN
In short: as §1

CRX = CRX (Homo sapiens, UniProt O43186 1-299); details: protein: recombinant; tags: N-terminal GST; dsDNA, one strand shown
In short: as §1

ETV1 = ETV1 (Homo sapiens, UniProt P50549 1-477); details: protein: recombinant; tags: N-terminal GST; dsDNA, one strand shown
In short: as §1

ETV5, sequence (P41161 whole entry): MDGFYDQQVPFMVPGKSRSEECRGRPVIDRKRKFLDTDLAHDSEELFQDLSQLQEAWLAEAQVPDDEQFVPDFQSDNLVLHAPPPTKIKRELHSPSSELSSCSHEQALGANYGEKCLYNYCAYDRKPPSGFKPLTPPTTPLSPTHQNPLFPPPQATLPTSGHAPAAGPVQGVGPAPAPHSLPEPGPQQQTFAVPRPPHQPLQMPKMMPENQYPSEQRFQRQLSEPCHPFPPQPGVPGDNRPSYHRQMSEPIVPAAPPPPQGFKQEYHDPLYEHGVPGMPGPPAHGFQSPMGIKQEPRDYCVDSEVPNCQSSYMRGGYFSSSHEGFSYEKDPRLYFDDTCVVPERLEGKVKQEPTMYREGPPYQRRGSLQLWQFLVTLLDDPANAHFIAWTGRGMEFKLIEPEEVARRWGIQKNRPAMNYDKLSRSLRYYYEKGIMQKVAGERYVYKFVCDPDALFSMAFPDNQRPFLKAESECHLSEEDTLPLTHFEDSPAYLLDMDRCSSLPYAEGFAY
ELF4, sequence (Q99607 whole entry): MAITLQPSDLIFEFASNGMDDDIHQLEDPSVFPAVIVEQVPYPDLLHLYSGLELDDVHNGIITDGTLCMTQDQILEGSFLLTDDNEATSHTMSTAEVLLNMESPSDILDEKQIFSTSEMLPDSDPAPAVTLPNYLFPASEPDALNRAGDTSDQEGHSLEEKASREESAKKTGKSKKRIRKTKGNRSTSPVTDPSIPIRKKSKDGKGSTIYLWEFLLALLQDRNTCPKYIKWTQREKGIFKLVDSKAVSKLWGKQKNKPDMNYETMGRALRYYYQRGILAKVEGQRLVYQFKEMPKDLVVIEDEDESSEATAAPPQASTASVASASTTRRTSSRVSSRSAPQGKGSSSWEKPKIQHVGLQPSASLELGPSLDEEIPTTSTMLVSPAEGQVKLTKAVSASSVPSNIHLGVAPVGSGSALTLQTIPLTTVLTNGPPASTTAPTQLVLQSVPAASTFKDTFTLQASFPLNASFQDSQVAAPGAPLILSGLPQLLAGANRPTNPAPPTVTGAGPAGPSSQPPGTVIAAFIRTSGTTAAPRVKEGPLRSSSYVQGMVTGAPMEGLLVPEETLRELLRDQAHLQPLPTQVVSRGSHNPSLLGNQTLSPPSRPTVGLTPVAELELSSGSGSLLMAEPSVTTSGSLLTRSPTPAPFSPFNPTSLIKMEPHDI
HSF1, sequence (Q00613 whole entry): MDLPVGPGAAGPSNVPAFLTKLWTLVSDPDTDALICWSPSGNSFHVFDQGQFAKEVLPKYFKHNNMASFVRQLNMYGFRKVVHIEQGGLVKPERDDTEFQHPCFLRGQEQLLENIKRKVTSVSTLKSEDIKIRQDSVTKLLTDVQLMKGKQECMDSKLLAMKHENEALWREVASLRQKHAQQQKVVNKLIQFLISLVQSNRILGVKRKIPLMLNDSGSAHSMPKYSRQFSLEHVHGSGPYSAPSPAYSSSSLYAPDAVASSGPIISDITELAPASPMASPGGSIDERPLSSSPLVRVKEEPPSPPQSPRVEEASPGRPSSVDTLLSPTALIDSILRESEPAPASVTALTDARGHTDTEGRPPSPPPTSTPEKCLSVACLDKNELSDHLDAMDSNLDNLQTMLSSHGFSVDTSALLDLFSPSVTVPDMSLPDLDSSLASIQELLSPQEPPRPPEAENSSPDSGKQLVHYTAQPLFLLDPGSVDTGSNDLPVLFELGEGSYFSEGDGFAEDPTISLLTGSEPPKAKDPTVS
CRX, sequence (O43186 whole entry): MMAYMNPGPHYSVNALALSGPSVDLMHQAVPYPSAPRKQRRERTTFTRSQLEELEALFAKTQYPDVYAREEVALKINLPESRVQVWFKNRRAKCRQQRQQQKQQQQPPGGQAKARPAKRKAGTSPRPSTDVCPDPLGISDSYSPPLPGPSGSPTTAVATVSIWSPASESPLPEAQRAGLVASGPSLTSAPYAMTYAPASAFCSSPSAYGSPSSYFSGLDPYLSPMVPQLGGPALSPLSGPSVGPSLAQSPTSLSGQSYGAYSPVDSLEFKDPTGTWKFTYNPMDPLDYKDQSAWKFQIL
SPIB, sequence (Q01892 whole entry): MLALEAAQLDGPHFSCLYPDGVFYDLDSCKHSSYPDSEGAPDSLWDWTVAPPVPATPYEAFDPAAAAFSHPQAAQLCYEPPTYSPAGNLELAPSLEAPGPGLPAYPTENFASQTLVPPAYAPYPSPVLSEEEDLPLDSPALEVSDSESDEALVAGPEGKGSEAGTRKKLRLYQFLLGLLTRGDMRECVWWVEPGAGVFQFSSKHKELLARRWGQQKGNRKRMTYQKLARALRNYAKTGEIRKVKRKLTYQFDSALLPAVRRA
ETV1, sequence (P50549 whole entry): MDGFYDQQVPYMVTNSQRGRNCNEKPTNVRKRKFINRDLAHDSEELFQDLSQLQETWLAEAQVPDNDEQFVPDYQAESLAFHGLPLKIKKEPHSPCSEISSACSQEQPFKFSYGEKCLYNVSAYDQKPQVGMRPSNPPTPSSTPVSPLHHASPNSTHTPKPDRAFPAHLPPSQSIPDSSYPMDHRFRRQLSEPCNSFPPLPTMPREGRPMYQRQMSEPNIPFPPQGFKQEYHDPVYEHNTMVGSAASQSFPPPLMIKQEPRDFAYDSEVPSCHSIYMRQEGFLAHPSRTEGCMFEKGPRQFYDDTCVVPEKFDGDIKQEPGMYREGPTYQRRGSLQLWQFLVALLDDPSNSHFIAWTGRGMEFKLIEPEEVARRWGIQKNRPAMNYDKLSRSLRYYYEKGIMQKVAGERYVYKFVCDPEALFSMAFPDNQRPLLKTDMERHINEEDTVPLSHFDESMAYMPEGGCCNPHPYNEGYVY
ELF1, sequence (P32519 whole entry): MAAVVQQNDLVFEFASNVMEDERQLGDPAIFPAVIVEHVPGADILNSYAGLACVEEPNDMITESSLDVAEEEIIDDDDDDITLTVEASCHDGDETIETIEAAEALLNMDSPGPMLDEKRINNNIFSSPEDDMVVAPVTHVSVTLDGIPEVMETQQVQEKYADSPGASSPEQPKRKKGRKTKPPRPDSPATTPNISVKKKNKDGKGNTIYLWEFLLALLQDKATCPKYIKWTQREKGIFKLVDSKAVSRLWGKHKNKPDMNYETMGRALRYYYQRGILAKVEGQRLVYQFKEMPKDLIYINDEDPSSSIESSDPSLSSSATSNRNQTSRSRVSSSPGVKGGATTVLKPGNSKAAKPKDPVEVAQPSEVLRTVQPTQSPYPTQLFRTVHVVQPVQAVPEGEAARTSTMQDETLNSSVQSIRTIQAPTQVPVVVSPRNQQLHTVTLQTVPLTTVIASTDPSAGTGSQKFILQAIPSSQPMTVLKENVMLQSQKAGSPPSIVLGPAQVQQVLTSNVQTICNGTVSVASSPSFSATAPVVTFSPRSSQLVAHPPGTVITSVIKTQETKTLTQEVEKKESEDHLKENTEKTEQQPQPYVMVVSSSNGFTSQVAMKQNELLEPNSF

CCTACT
binding signal (FLI1): 1.73 fold enrichment (6-mer frequency, TF over GST control) | binding signal (ELK1): 1.61 fold enrichment (6-mer frequency, TF over GST control) | binding signal (GABPA): 1.53 fold enrichment (6-mer frequency, TF over GST control) | binding signal (ERG): 1.54 fold enrichment (6-mer frequency, TF over GST control) | binding signal (ELF1): 1.73 fold enrichment (6-mer frequency, TF over GST control) | binding signal (EHF): 1.69 fold enrichment (6-mer frequency, TF over GST control) | binding signal (SPI1): 1.77 fold enrichment (6-mer frequency, TF over GST control) | binding signal (SPIB): 1.76 fold enrichment (6-mer frequency, TF over GST control) | binding signal (ELK3): 1.55 fold enrichment (6-mer frequency, TF over GST control) | binding signal (FEV): 1.62 fold enrichment (6-mer frequency, TF over GST control) | binding signal (ETV5): 1.57 fold enrichment (6-mer frequency, TF over GST control) | binding signal (HSF1): 1.48 fold enrichment (6-mer frequency, TF over GST control) | binding signal (SPIC): 1.64 fold enrichment (6-mer frequency, TF over GST control) | binding signal (ELF4): 1.7 fold enrichment (6-mer frequency, TF over GST control) | binding signal (ELK4): 1.76 fold enrichment (6-mer frequency, TF over GST control) | binding signal (ETV2): 1.61 fold enrichment (6-mer frequency, TF over GST control) | binding signal (ELF3): 1.41 fold enrichment (6-mer frequency, TF over GST control) | binding signal (CRX): 1.61 fold enrichment (6-mer frequency, TF over GST control) | binding signal (ETV1): 1.49 fold enrichment (6-mer frequency, TF over GST control)

— article PMC7862700, “An all-to-all approach to the identification of sequence-specific readers for epigenetic DNA modifications on cytosine”
